# Test results from PubChem BioAssay (NCATS).
# Records with an inconclusive call do not appear. Calls of active or inactive are those of the source. Calls come from the whole dose curve; as a rule, active = well fitted inhibition curve with a large enough effect; inconclusive = small, poorly fitted or top-dose-only effect; inactive = flat fitted curve, though single readings scatter.
# Molecular target: Calcium and integrin-binding protein 1 (Homo sapiens) (UniProt Q99828)
# Assay: Primary qHTS for Identification of Calcium Integrin Binding Protein 1 (CIB1) Competitor (AID 1508620);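 note: GST tagged CIB1 binding a fluorescein labelled alphaIIb integrin peptide tracer; top concentration of the series differs between compounds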
# Details: CIB1-GST / FITC-alphaIIb peptide fluorescence polarization; series mostly up to 114 µM; activity change, negative = inhibition: at the top concentration
# Outline: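 Fluorescence polarization competition: CIB1-GST (1 uM final) preincubated with compound 15 min at room temperature, then FITC-labeled alphaIIb peptide (100 nM final) added for another 15 min. Polarization read at Ex 480/Em 540.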
# % is set by controls: 0 for no effect and ±100 for the full control effect.
# Calcium and integrin-binding protein 1 (Homo sapiens), sequence (Q99828 whole entry, looked up): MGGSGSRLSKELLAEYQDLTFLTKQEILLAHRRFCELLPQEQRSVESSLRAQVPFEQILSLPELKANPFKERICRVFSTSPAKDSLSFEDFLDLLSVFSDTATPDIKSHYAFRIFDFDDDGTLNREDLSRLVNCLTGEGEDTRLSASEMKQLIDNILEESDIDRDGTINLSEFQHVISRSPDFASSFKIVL
row,SMILES,"activity change, negative = inhibition"
1,c1ccc(CNCc2nnc(-c3cc4ccccc4[nH]3)s2)cc1,3.19% (inactive)
2,CCOC(=O)C1CCN(c2nc(-c3ccc(Br)cc3)cs2)CC1,-0.614% (inactive)
3,CC(C)(C)OC(=O)CC(=O)NNC(=O)c1cc2ccccc2[nH]1,1.68% (inactive)
4,COc1cccc(CNc2ccc(S(=O)(=O)Nc3ncccn3)cc2)c1O,1.42% (inactive)
5,Cc1cccc(S(=O)(=O)N2CCN(S(=O)(=O)c3ccc4c(c3)OCCO4)CC2)c1,-7.77% (inactive)
6,Cn1c2cc(S(C)(=O)=O)sc2c2cnn(Cc3ccccc3F)c(=O)c21,3.17% (inactive)
7,Cc1cccc(C2N=C(Nc3nc4ccccc4o3)NC3=C2C(=O)CCC3)c1 (stereo not given),-3.54% (inactive)
8,COc1ccc2c(c1)Oc1ncn(CCN3CCOCC3)c(=N)c1C2c1ccc(OC)c(OC)c1 (stereo not given),-1.45% (inactive)
9,COc1ccc(C2Nc3ccccc3C(=O)N2Cc2ccco2)cc1 (stereo not given),-5.79% (inactive)
10,O=c1c2ccccc2nc(-c2ccccc2O)n1Cc1ccccc1,3.98% (inactive)
11,Cc1sc(NC(=O)Cc2ccc3c(c2)OCO3)nc1-c1ccc2c(c1)CCN2C(=O)c1ccccc1F,8.9% (inactive)
12,CS(=O)(=O)c1ccc(C(=O)OCC(=O)N2Cc3ccccc3C2)cc1[N+](=O)[O-],-29.6% (inactive)
13,COc1cccc(C2N=C(Nc3nc4ccccc4o3)NC3=C2C(=O)CCC3)c1 (stereo not given),-13.4% (inactive)
14,O=C1c2ccccc2C(=O)N1c1cnc2ccccc2c1,3.71% (inactive)
15,CCCCN1C(=O)c2ccccc2NC1c1ccc(OC)c(COc2c(C)cc(NC(C)=O)cc2C)c1 (stereo not given),1.72% (inactive)
16,Cc1cc2c(s1)c1cnn(Cc3cc(F)c(F)cc3F)c(=O)c1n2C,4.26% (inactive)
17,O=C1c2ccccc2NC(c2ccc(-c3ccc(Br)cc3)o2)N1O (stereo not given),-16.9% (inactive)
18,Oc1ccc(/C=C/c2ccccc2F)c2cccnc12,-4.89% (inactive)
19,O=C(Nc1ccccc1)OCc1c(-c2ccccc2)no[n+]1[O-],0.45% (inactive)
20,O=C(Cn1nc(-c2ccncc2)ccc1=O)NCCc1ccccc1,6.99% (inactive)

row,SMILES,"activity change, negative = inhibition"
1,O=C(NCCc1nc2ccccc2n1CCOc1cccc([N+](=O)[O-])c1)C1CCCCC1,2.05% (inactive)
2,Cc1ccccc1N(C)C1=N[S+](=O)([O-])c2ccccc21,-6.57% (inactive)
3,COc1ccc(C2Nc3ccccc3C(=O)N2Cc2cccnc2)cc1COc1ccc(NC(C)=O)cc1 (stereo not given),1.98% (inactive)
4,Cc1nc2ccccn2c1P(=O)(c1ccccc1)c1ccccc1,4.61% (inactive)
5,Cc1noc(C)c1-c1ccc2ncnc(NC(C)c3ccco3)c2c1 (stereo not given),-5.88% (inactive)
6,Cc1ccc(NC(=O)CN2C(=O)N/C(=C\c3cccn3-c3ccc(P(=O)(O)O)cc3)C2=O)cc1,1.02% (inactive)
7,Cn1nnnc1Sc1ncnc2scc(-c3cccc(Cl)c3)c12,3.82% (inactive)
8,Cc1ccnc(NC(=S)N2CCN(c3ccc(F)cc3)CC2)c1,-16% (inactive)
9,CN(C)CCNc1ncnc2ccc(-c3ccc4c(c3)OCO4)cc12,3.94% (inactive)
10,Cn1nnnc1Sc1ncnc2scc(-c3ccc(C(=O)OC(C)(C)C)cc3)c12,9.64% (inactive)
11,O=C(Nc1ccc(Cl)c(Cl)c1)Nc1nnc(-c2cccnc2)s1,2.97% (inactive)
12,N#Cc1c(-c2cccc(Br)c2)no[n+]1[O-],4.21% (inactive)
13,COc1cccc(C2c3c(ncn(-c4ccc(Br)cc4)c3=N)Oc3ccc4ccccc4c32)c1 (stereo not given),-9.4% (inactive)
14,O=C1c2ccccc2C(=O)N1c1ccncc1,1.54% (inactive)
15,Nc1cccc(OCCn2c(CCNC(=O)C3CCCCC3)nc3ccccc32)c1,-5.11% (inactive)
16,Cc1c(-c2ccccc2)no[n+]1[O-],1.51% (inactive)
17,O=C(OCC#CCSc1nnc(-c2cccc3ccccc23)o1)c1cccc2[nH]ccc12,6.54% (inactive)
18,Cc1cc(-c2nnc3n2CCCCC3)c(C)n1-c1ccc(C(F)(F)F)cc1,2.74% (inactive)
19,COc1ccc(C2Nc3ccccc3C(=O)N2Cc2ccccc2)cc1COc1ccccc1OC (stereo not given),3.91% (inactive)
20,Cc1noc(C)c1-c1cccc(-c2nn3c(=O)cc(N4CCNCC4)nc3s2)c1,-3.2% (inactive)
